We go through 6 molecules from PubChem BioAssay.

Values joined by “and” are separate entries in the source; they are usually repeats but may differ in a detail not shown here. Equal entries are not always repeated. Where a structure was tested more than once in an assay, its records may differ in their call. Active and inactive are the calls of the source.

Assay [1] can be described thus: optical density shifts of acrAB sulA E. coli – strain DRC41, OD650, 48 h, E. coli filamentation inducer project, primary screen (AID 1152).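 Note: E. coli MC1000 strain DRC41 lacking acrAB efflux pump and sulA.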 To be noted: higher = more signal, called active from +8 up or from −8 down.
Assay [2] is described as follows: probe aLefty1 binding on compound microarray – biochemical, small-molecule microarray, 635/667 nm fluorescence, primary screen (AID 1153).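 Note: score merges spot fluorescence with signal-to-noise ratio from the scanned slide images.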 To be noted: higher = more signal.
Assay [3] can be described thus: plasmodial surface anion channel blockers, osmotic lysis – cell-based, P. falciparum Indochina, OD700, 1 h, primary screen (AID 1154). Conditions: P. falciparum Indochina infected RBC osmotic lysis, higher = more signal, called active from +8 up or from −8 down.
The nature of assay [4]: plasmodial surface anion channel blockers, osmotic lysis – cell-based, P. falciparum Indochina, OD700, 2 h, primary screen (AID 1155).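 Note: lysis reports solute entry through the parasite surface anion channel PSAC.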 Conditions: P. falciparum Indochina infected erythrocytes, higher = more signal, called active from +8 up or from −8 down.
Assay [5] can be described thus: changes in parasitized red cell lysis, either direction – P. falciparum Indochina, OD700, 3 h, PSAC antagonist project, primary screen (AID 1156). To be noted: P. falciparum-infected erythrocytes, osmotic lysis, higher = more signal, called active from +8 up or from −8 down.
A short description of assay [6]: plasmodial surface anion channel blockers, osmotic lysis – cell-based, P. falciparum Indochina, OD700, 18 h, primary screen (AID 1157). Conditions: P. falciparum Indochina infected erythrocytes, osmotic lysis OD700, 18 h; higher = more signal, called active from +8 up or from −8 down.
The nature of assay [7]: S6 kinase pathway phospho-S6 level changes – cell-based, A549, cytoblot, luminescence, serum-stimulated, primary screen (AID 1158).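 Note: serum-stimulated A549 lung adenocarcinoma cells; signal is phosphorylated S6 detected by cytoblot immunostaining with HRP secondary.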 To be noted: 5 h, higher = more signal.
Assay [8] addresses NADPH oxidase 2 (Homo sapiens) (UniProt P04839). The assay can be described thus: compounds shifting NOX2 Amplex Red fluorescence – cell-based, HEK293-NOX2, PMA-stimulated, NOX inhibitor project, primary screen (AID 1159). Note: test concentration not given here. To be noted: 45 min, higher = more signal, called active from +8 up or from −8 down.
The target in assay [9] is NADPH oxidase 4 (Homo sapiens) (UniProt Q9NPH5). As to the kind of experiment: compounds shifting NOX4 Amplex Red fluorescence – cell-based, HEK293-NOX4, tetracycline-induced, NOX inhibitor project, primary screen (AID 1160). To be noted: HEK293-NOX4, Amplex Red H2O2 fluorescence, 45 min; higher = more signal, called active from +8 up or from −8 down.
For assay [10], the target named is NADPH oxidase 5 (Homo sapiens) (UniProt Q96PH1). The assay can be described thus: compounds shifting NOX5 Amplex Red fluorescence – cell-based, HEK293-NOX5, NOX inhibitor project, primary screen (AID 1161). Conditions: HEK293-NOX5, ionomycin, 45 min, higher = more signal.
Assay [11] is described as follows: compound effects on lung adenocarcinoma cell viability – A549, calcein-AM fluorescence, 48 h, basal, profiling panel (AID 1162). Note: test concentration not given here. Conditions: higher = more signal.
Assay [12] can be described thus: compound effects on differentiated 3T3-L1 adipocyte viability – cell-based, 3T3-L1 adipocytes, calcein-AM fluorescence, 48 h, basal, profiling panel (AID 1163). Note: test concentration not given here. To be noted: 3T3-L1 adipocytes viability, higher = more signal.
Assay [13] is described as follows: compound effects on hepatocellular carcinoma cell viability – HepG2, calcein-AM fluorescence, 48 h, basal, profiling panel (AID 1164). Note: test concentration not given here. To be noted: higher = more signal.
Assay [14] is described as follows: compound effects on multiple myeloma cell viability – MM1S, calcein-AM fluorescence, 48 h, basal, profiling panel (AID 1165).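 Note: viability of MM1S multiple myeloma cells under basal unstimulated conditions; test concentration not given here.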 To be noted: higher = more signal.
The nature of assay [15]: calcein-AM signal in unstimulated myeloma cells – cell-based, calcein-AM fluorescence, 48 h, PK04 Diversity Set, profiling panel (AID 1166).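 Note: cells grown under basal conditions without added stimulus; test concentration not given here.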 Conditions: RPMI8226 myeloma viability, higher = more signal.
Assay [16] is described as follows: JC-1 mitochondrial signal, unstimulated HepG2 cells – cell-based, JC-1 fluorescence, 24 h, 100 nL compound, profiling panel (AID 1167). Note: test concentration not given here. Conditions: HepG2 mitochondrial potential, higher = more signal.
Assay [17] in a line: JC-1 mitochondrial signal, unstimulated adipocytes – cell-based, JC-1 fluorescence, 3T3-L1 adipocytes, 24 h, 100 nL compound, profiling panel (AID 1168). Note: test concentration not given here. Conditions: JC-1 mitochondrial fluorescence, higher = more signal, called active from +8 up or from −8 down.
The nature of assay [18]: JC-1 mitochondrial signal, unstimulated myeloma cells – cell-based, JC-1 fluorescence, RPMI8226, 24 h, 100 nL compound, profiling panel (AID 1169). Note: test concentration not given here. Conditions: JC-1 mitochondrial potential fluorescence, higher = more signal.
A short description of assay [19]: JC-1 mitochondrial signal, unstimulated MM1S myeloma – cell-based, JC-1 fluorescence, 24 h, 100 nL compound, profiling panel (AID 1170). Note: test concentration not given here. To be noted: MM1S mitochondrial potential, higher = more signal.
The nature of assay [20]: resazurin metabolic signal in A549 cells – cell-based, resazurin fluorescence, 24 h, PK04 Diversity Set, profiling panel (AID 1171). Note: test concentration not given here. Conditions: A549 viability, higher = more signal, called active from +8 up or from −8 down. On the technique in general: Alamar Blue is a resazurin reagent that responds to reducing activity.

Sequence of NADPH oxidase 2 (Homo sapiens) (P04839 whole entry, looked up): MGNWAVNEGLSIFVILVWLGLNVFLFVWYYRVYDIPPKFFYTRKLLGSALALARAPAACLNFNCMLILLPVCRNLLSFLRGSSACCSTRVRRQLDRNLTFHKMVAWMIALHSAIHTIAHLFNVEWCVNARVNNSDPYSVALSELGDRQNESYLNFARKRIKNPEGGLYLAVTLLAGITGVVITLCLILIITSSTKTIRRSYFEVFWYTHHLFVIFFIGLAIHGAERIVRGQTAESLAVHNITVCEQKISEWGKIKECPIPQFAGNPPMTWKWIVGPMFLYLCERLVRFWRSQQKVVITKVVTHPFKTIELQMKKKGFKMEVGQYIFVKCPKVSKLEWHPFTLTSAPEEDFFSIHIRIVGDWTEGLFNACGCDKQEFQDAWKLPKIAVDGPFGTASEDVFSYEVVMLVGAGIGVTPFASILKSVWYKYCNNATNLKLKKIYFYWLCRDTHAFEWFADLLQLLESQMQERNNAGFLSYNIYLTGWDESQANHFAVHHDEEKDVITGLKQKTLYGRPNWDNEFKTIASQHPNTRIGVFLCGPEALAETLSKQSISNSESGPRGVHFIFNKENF
Sequence of NADPH oxidase 5 (Homo sapiens) (Q96PH1 whole entry, looked up): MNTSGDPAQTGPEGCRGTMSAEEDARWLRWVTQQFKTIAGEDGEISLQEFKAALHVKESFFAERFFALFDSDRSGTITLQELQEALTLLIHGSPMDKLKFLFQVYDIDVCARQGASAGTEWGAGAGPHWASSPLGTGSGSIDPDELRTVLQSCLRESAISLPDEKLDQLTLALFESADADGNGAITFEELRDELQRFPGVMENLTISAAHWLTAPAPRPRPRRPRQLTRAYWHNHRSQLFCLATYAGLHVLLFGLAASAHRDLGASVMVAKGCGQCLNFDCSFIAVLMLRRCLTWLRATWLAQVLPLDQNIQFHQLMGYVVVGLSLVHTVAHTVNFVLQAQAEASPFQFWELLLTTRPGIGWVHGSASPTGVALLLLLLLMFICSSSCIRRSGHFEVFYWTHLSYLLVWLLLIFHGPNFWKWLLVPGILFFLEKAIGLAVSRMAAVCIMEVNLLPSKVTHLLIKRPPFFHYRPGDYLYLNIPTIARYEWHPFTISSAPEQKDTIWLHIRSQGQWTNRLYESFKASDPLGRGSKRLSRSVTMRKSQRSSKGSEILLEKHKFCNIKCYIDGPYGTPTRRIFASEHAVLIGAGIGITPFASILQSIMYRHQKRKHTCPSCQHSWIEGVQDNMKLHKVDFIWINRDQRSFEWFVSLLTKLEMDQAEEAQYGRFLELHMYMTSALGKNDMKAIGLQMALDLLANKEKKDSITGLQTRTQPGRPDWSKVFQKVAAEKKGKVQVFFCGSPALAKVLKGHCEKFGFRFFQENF
Sequence of NADPH oxidase 4 (Homo sapiens) (Q9NPH5 whole entry, looked up): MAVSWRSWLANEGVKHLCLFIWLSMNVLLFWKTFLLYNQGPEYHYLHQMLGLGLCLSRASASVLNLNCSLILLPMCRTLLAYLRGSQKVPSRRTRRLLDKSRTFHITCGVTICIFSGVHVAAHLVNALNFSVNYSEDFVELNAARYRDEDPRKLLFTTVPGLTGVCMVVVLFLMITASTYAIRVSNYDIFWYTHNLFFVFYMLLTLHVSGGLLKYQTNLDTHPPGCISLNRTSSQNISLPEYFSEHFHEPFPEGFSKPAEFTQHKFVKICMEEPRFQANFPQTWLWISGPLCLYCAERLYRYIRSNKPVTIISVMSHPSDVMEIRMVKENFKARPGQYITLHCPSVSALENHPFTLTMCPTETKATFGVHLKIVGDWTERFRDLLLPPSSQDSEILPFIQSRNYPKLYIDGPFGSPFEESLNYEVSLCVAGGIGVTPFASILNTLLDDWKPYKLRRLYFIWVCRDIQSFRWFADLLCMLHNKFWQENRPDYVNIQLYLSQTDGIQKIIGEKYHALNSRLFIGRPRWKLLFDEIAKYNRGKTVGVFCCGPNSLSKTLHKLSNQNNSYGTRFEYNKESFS

As to `CCOC(=O)c1ccc(NC(=O)O[C@H]2[C@H](OC(=O)Nc3ccccc3)[C@H](OC(=O)Nc3ccccc3)[C@@H](OC)O[C@@H]2CO)cc1`, the z-score is 0.473 (inactive) and -0.33 (inactive) in [1]; 14.6 (active) and 24.1 (active) in assay [3]; 2.63 (inactive) and 11.5 (active) in assay [4]; 0.433 (inactive) and -0.123 (inactive) in assay [5]; 1.23 (inactive) and 1.89 (inactive) in assay [6]; -0.636 and 0.647 in [7]. In addition, the z-score in [8] was -0.218 (inactive) and 1.15 (inactive); in assay [9], -0.122 (inactive) and -0.312 (inactive); in assay [10], -0.195 and -0.355; in [11] it was -0.299 and -1.3; in assay [12] it was 0.207 and 0.7; in assay [13], -1.02 and -1.9. For the same molecule, the z-score in assay [14] is -1.08 and -3.02; in assay [15], -0.636 and -3.24; in assay [16], -0.171 and -1.02; in assay [17], 1.31 (inactive) and -0.302 (inactive); in [18], -0.396 and -0.968; in assay [19], -0.45 and -1.27. The z-score in [20] was -1.11 (inactive) and -3.2 (inactive). In addition, in [2], the composite z-score is 0.416 and 0.344.
Consider `CO[C@H]1COC(=O)CC=C[C@@H](C)COC(=O)[C@H](CCSC)NC(=O)CC=C[C@@H]1C`, for which the z-score in assay [1] is -0.949 (inactive) and -0.0368 (inactive); in assay [3], -0.304 (inactive) and 0.171 (inactive); in assay [4], -0.237 (inactive) and 0.588 (inactive); in assay [5], -0.425 (inactive) and -0.189 (inactive); in [6], 0.256 (inactive) and -0.0409 (inactive); in [7], 0.676 and 0.163. The z-score is 1.07 (inactive) and -1.99 (inactive) in assay [8]; -0.824 (inactive) and 0.413 (inactive) in assay [9]; -0.812 and -0.479 in assay [10]; -0.875 and -0.577 in assay [11]; 0.584 and 0.153 in [12]; -0.442 and 0.338 in assay [13]. For the same molecule, the z-score in assay [14] was 0.0739 and -0.242; in [15], -0.858 and 0.708; in [16], 0.755 and 0.535; in assay [17] it was -0.153 (inactive) and 0.157 (inactive); in assay [18] it was -0.688 and 0.358; in assay [19], 0.588 and 1.85. The z-score in [20] is -0.8 (inactive) and 0.705 (inactive). In [2], the composite z-score was -0.188 and 0.32.
For the molecule `C=CCN1C(=O)[C@]2(O[C@H](CCn3cc(CCO)nn3)[C@@H]([Si](C)(C)c3ccc(OC)cc3)[C@@H]2C)c2cc(N3C(=O)c4cccc5cccc3c45)ccc21`, the z-score is 0.833 (inactive) and -0.342 (inactive) in [1]; 24.1 (active) in assay [3]; 9.07 (active) and 8.54 (active) in assay [4]; -0.152 (inactive) and -1.17 (inactive) in [5]; 2.04 (inactive) and 1.7 (inactive) in assay [6]; 1.04 and 0.347 in assay [7]. The z-score in assay [8] is 0.823 (inactive) and 1.03 (inactive); in assay [9] it was 0.265 (inactive) and 0.624 (inactive); in assay [10], -0.371 and -0.152; in assay [11], -3.83 and -4.13; in [12], -1.83 and -2.41; in assay [13], -4.65 and -4.73. For the same molecule, the z-score in [14] was -2.66 and -2.87; in assay [15], -4.33 and -4.37; in [16], -1.51 and 1.37; in assay [17], 5.29 (inactive) and 4.16 (inactive); in assay [18], -0.877 and -0.786; in assay [19], -2.27 and -1.98. Further, the z-score in [20] was -6.11 (inactive). Also, the composite z-score in assay [2] is -0.0536 and 0.188.
As for `C=CCN(Cc1ccccc1)C(=O)C1N(CCCCCCO)C(=O)C2C(C(=O)O)C3C=CC21O3` (stereo not given), the z-score in assay [1] is -0.107 (inactive) and 0.999 (inactive); in assay [3], 0.506 (inactive) and 0.459 (inactive); in assay [4], -0.232 (inactive) and -0.314 (inactive); in assay [5], -0.911 (inactive) and -0.362 (inactive); in [6], 0.135 (inactive) and 0.161 (inactive); in [7], -0.276 and 0.27. In addition, the z-score is 0.498 (inactive) and 0.0836 (inactive) in assay [8]; -0.308 (inactive) and -0.348 (inactive) in assay [9]; 0.751 and 0.232 in assay [10]; -0.217 and 0.516 in assay [11]; 0.231 and 0.375 in assay [12]; -0.642 and -0.438 in assay [13]. For the same molecule, the z-score in assay [14] was -0.184 and -0.0762; in assay [15], 0.462 and 1.64; in assay [16] it was -0.678 and -0.391; in [17], 0.201 (inactive) and 0.867 (inactive); in [18], -0.0429 and 0.0701; in assay [19] it was -0.252 and -0.0839. Moreover, the z-score in assay [20] is -0.0083 (inactive) and 0.239 (inactive). Further, in assay [2], the composite z-score was -0.0508 and -0.101.
Consider `C[C@@H]1CC[C@H]2C(=O)N3[C@@H](CC[C@@H](C)[C@@H]3c3ccc(-c4ccco4)cc3)C(=O)N2[C@H]1c1ccc(-c2ccco2)cc1`, for which the z-score in [1] was -0.581 (inactive) and 0.529 (inactive); in assay [3], 0.91 (inactive) and 0.469 (inactive); in [4], -0.0315 (inactive) and -0.262 (inactive); in assay [5], 0.0919 (inactive) and 1.71 (inactive); in assay [6], -0.364 (inactive) and -0.853 (inactive); in assay [7] it was -0.146 and -0.115. The z-score in [8] is 0.331 (inactive) and 0.931 (inactive); in assay [9] it was -1.03 (inactive) and 0.685 (inactive); in [10] it was -0.273 and -1.03; in assay [11] it was -0.521 and 0.709; in [12], 0.489 and 0.992; in assay [13], -0.676 and -0.195. Further, the z-score in assay [14] was -0.372 and -2.15; in assay [15] it was -0.537 and -1.3; in assay [16] it was -1.41 and -2.19; in assay [17] it was -0.996 (inactive) and -0.779 (inactive); in [18] it was 0.299 and -0.414; in assay [19], 0.863 and 0.498. Besides, the z-score in assay [20] is -0.244 (inactive) and 1.43 (inactive). Also, the composite z-score in assay [2] is 0.0927 and 0.38.
In the case of `CC(C)OC(=O)C=C1C[C@@H](c2ccccc2)O[C@@H](c2ccccc2)O1`, the z-score in assay [1] was 0.676 (inactive) and 0.585 (inactive); in assay [3], 15.2 (active) and 23.2 (active); in assay [4], 1.94 (inactive) and 5.46 (inactive); in assay [5], 0.369 (inactive); in assay [6] it was 1.03 (inactive) and 1.37 (inactive); in [7], -0.104 and -0.0136. Further, the z-score is -0.124 (inactive) and -0.0606 (inactive) in [8]; -0.00431 (inactive) and -1.01 (inactive) in assay [9]; -0.39 and -0.392 in assay [10]; 0.604 and -0.204 in assay [11]; 0.211 and 0.24 in assay [12]; 1.57 and 0.805 in [13]. Besides, the z-score was -1.8 and -3.29 in assay [14]; -0.192 and -1.79 in assay [15]; 1.06 and -0.0936 in [16]; 0.383 (inactive) and 1.71 (inactive) in [17]; -0.374 and -0.422 in [18]; -2.57 and -3.36 in [19]. In [20], the z-score is 1.28 (inactive) and 0.255 (inactive). Also, the composite z-score in assay [2] was -0.0984 and 0.149.
